# How the values were obtained:
# Conditions in all cases: concentration: 1 μM, replicates: in singlicate; n = 1
# MLK1 = tested on: T1, MLK1
# T1 construct: gene MAP3K9
# MLK2 = tested on: MLK2
# MLK3 = tested on: MLK3
# MRCKA = tested on: MRCKA
# MRCKB = tested on: T2, MRCKB
# T2 construct: gene CDC42BPB
# MST1R = tested on: MST1R
# MST1 = tested on: T3, MST1
# T3 construct: gene STK4
# MST2 = tested on: T4, MST2
# T4 construct: gene STK3
# MST3 = tested on: T5, MST3
# T5 construct: gene STK24
# MST4 = tested on: MST4
# MTOR = tested on: MTOR
# MUSK = tested on: MUSK
# MYLK2 = tested on: MYLK2
# MYLK4 = tested on: MYLK4
# MYLK = tested on: MYLK
# MYO3A = tested on: MYO3A
# MYO3B = tested on: MYO3B
# NDR1 = tested on: T6, NDR1
# T6 construct: gene STK38
# NDR2 = tested on: NDR2
# NEK10 = tested on: NEK10
# 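Note: KINOMEscan kinase panel screen.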
SMILES,%Inh (MLK1) [%],%Inh (MLK2) [%],%Inh (MLK3) [%],%Inh (MRCKA) [%],%Inh (MRCKB) [%],%Inh (MST1R) [%],%Inh (MST1) [%],%Inh (MST2) [%],%Inh (MST3) [%],%Inh (MST4) [%],%Inh (MTOR) [%],%Inh (MUSK) [%],%Inh (MYLK2) [%],%Inh (MYLK4) [%],%Inh (MYLK) [%],%Inh (MYO3A) [%],%Inh (MYO3B) [%],%Inh (NDR1) [%],%Inh (NDR2) [%],%Inh (NEK10) [%]
CCNc1nccc(-c2c(-c3ccc(F)cc3)ncn2C2CCN(C)CC2)n1,0,7,0,0,0,0,0,38,21,0,0,97.7,0,0,0,5,0,3,5,0
Cn1cc(-c2ccc3c(c2)CCN3C(=O)Cc2cc(F)cc(C(F)(F)F)c2)c2c(N)ncnc21 [GSK2635225],78,42,72,5,0,19,39,10,0,0,35,28,27,1,12,42,0,25,13,6
Cc1cccc(Nc2nc(NCCN)ncc2C(N)=O)c1 [GSK1292139],85,0,61,2,0,14,35,38,23,23,12,6,5,94.3,8,5,0,21,25,47
Cc1ccc(O)cc1Nc1ccnc2ccc(C(C)(C)C)cc12 [GW856805],11,19,19,0,0,0,0,28,12,36,0,27,5,13,25,13,6,18,23,27
NCCC(NC(=O)c1cc(Br)c(-c2ccnc3[nH]ccc23)s1)c1ccccc1.O=C(O)C(F)(F)F.O=C(O)C(F)(F)F (stereo not shown) [GSK1307810],0,0,0,86,99.1,29,0,4,11,23,12,11,8,99.9,34,0,0,96.7,96.7,9
COC(=O)Nc1nc2cc(Oc3ccc(NC(=O)Nc4cccc(SC)c4)cc3)ccc2[nH]1.Cl [GW697999],0,0,0,14,0,29,4,0,0,0,28,98.9,2,0,11,25,0,11,0,7
Nc1ncnc2scc(-c3ccc(NC(=O)Cc4cc(F)ccc4F)cc3)c12.O=C(O)C(F)(F)F [SB-731254-M],0,28,34,0,4,20,42,0,30,24,0,2,38,72,8,29,0,12,25,0
COc1cc(Nc2nccc(N3CCC(NC(=O)Nc4ccc5c(c4)OCO5)C3)n2)cc(OC)c1OC (stereo not shown) [GSK1379766],36,0,46,11,0,39,0,32,0,0,26,19,10,1,21,18,0,0,9,34
CN(C)CCOc1ccc(-c2cc(-c3ccc(Cl)c(O)c3)c(-c3ccncc3)[nH]2)cc1.Cl.Cl [SB-684387],0,0,0,8,5,34,0,17,0,0,19,0,28,9,18,39,13,35,42,0
Cn1cc(-c2ccc3c(c2)CCN3C(=O)Cc2cc(F)cc(F)c2F)c2c(N)ncnc21 [GSK2634140],38,0,54,0,0,43,85,42,4,0,15,28,82,0,11,38,1,0,0,10
Cc1nn2c(=O)cc(N3CCO[C@H](C)C3)nc2n1Cc1cccc(Cl)c1Cl [GSK2373693],0,5,9,0,60,0,20,0,0,0,61,14,6,2,0,0,0,0,0,0

# Source: article PMC5540273 (PLoS ONE, 2017)
